Laboratory results as given in PubChem BioAssay AID1159580 (chemical genetic matrix, 2015).
The whole screen tested about 5,500 compounds, of which about 2,000 (36%) were called active. Inconclusive results (about 18%) are left out. Rule as the data show it: active = normalized growth mostly below about 0.91 (no sharp cut-off); inconclusive = no clear call, values can overlap the other calls; inactive = mostly above about 0.92. The list shows a part of the results.

Experiment: chemical genetic growth profiling, strain panel (AID 1159580);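 also: tested at 20 µM; growth read once vehicle control cultures reached saturation at 30 °C; 1 = growth at the plate median or of vehicle wells; lower values mean less growth of the strain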
Settings: growth OD

Measured: normalized growth

N#Cc1c(Cl)c(Cl)c(Cl)c(C#N)c1Cl
inactive: S. cerevisiae deletion strains, locus YJR075W, strain HOC1, stronger effect = lower value 0.999 | S. cerevisiae deletion strains, locus YKL009W, strain mrt4, stronger effect = lower value 0.976 | S. cerevisiae deletion strains, locus YKL068W, stronger effect = lower value 0.989 | S. cerevisiae deletion strains, locus YKL085W, strain MDH1 (second series), stronger effect = lower value 0.989 | S. cerevisiae deletion strains, locus YKL085W, strain MDH1, stronger effect = lower value 0.989 | S. cerevisiae deletion strains, locus YKL190W, strain CNB1, stronger effect = lower value 1.01 | S. cerevisiae deletion strains, locus YKR001C, strain vps1, stronger effect = lower value 0.983 | S. cerevisiae deletion strains, locus YLR039C, strain RIC1, stronger effect = lower value 1 | S. cerevisiae deletion strains, locus YLR058C, strain SHM2, stronger effect = lower value 0.994 | S. cerevisiae deletion strains, locus YLR102C, strain apc9, stronger effect = lower value 0.981 | S. cerevisiae deletion strains, locus YLR262C, strain YPT6, stronger effect = lower value 1.02 | S. cerevisiae deletion strains, locus YLR268W, strain sec22, stronger effect = lower value 0.998 | S. cerevisiae deletion strains, locus YLR330W, strain CHS5, stronger effect = lower value 0.996 | S. cerevisiae deletion strains, locus YLR342W, strain FKS1 (second series), stronger effect = lower value 0.993 | S. cerevisiae deletion strains, locus YLR371W, strain rom2, stronger effect = lower value 0.975 | S. cerevisiae deletion strains, locus YLR418C, strain cdc73, stronger effect = lower value 0.995 | S. cerevisiae deletion strains, locus YML016C, strain PPZ1, stronger effect = lower value 0.998 | S. cerevisiae deletion strains, locus YML032C, strain rad52, stronger effect = lower value 0.968 | S. cerevisiae deletion strains, locus YML124C, strain tub3, stronger effect = lower value 0.984 | S. cerevisiae deletion strains, locus YMR078C, strain ctf18, stronger effect = lower value 0.969 | S. cerevisiae deletion strains, locus YMR223W, strain ubp8, stronger effect = lower value 0.975 | S. cerevisiae deletion strains, locus YMR263W, strain SAP30, stronger effect = lower value 1 | S. cerevisiae deletion strains, locus YMR307W, strain GAS1, stronger effect = lower value 0.902 | S. cerevisiae deletion strains, locus YNL067W, strain RPL9B, stronger effect = lower value 1 | S. cerevisiae deletion strains, locus YNL128W, strain TEP1, stronger effect = lower value 0.997 | S. cerevisiae deletion strains, locus YNL153C, strain GIM3, stronger effect = lower value 1.01 | S. cerevisiae deletion strains, locus YNL233W, strain BNI4, stronger effect = lower value 1 | S. cerevisiae deletion strains, locus YNL250W, strain rad50, stronger effect = lower value 0.98 | S. cerevisiae deletion strains, locus YNL271C, strain bni1, stronger effect = lower value 0.974 | S. cerevisiae deletion strains, locus YNL298W, strain CLA4, stronger effect = lower value 0.971 | S. cerevisiae deletion strains, locus YNL307C, strain MCK1, stronger effect = lower value 0.981 | S. cerevisiae deletion strains, locus YNL322C, strain KRE1, stronger effect = lower value 0.997 | S. cerevisiae deletion strains, locus YNR052C, strain pop2, stronger effect = lower value 0.978 | S. cerevisiae deletion strains, locus YOL006C, strain TOP1, stronger effect = lower value 1.01 | S. cerevisiae deletion strains, locus YOL012C, strain htz1 1.56 | S. cerevisiae deletion strains, locus YOL147C, strain pex11, stronger effect = lower value 0.989 | S. cerevisiae deletion strains, locus YOR061W, strain CKA2, stronger effect = lower value 1.01 | S. cerevisiae deletion strains, locus YOR069W, strain VPS5, stronger effect = lower value 0.999 | S. cerevisiae deletion strains, locus YOR136W, strain idh2, stronger effect = lower value 0.977 | S. cerevisiae deletion strains, locus YOR144C, strain elg1, stronger effect = lower value 0.981 | S. cerevisiae deletion strains, locus YOR184W, strain ser1, stronger effect = lower value 0.965 | S. cerevisiae deletion strains, locus YOR316C, strain cot1, stronger effect = lower value 0.984 | S. cerevisiae deletion strains, locus YPL055C, strain LGE1, stronger effect = lower value 1.01 | S. cerevisiae deletion strains, locus YPL241C, strain CIN2, stronger effect = lower value 1 | S. cerevisiae deletion strains, locus YPR119W, strain clb2, stronger effect = lower value 0.985 | S. cerevisiae deletion strains, locus YPR141C, strain kar3, stronger effect = lower value 0.978 | S. cerevisiae deletion strains, locus YPR163C, strain tif3, stronger effect = lower value 0.98 | S. cerevisiae deletion strains, locus YPR167C, strain met16, stronger effect = lower value 0.989 | S. cerevisiae deletion strains, strain wtn01, stronger effect = lower value 0.99 | S. cerevisiae strains, strain wild type, stronger effect = lower value 0.997
active: S. cerevisiae deletion strains, locus YKL160W, strain elf1, stronger effect = lower value 0.0734 | S. cerevisiae deletion strains, locus YKR026C, strain gcn3, stronger effect = lower value 0.0728 | S. cerevisiae deletion strains, locus YKR091W, strain srl3, stronger effect = lower value 0.0738 | S. cerevisiae deletion strains, locus YLL001W, strain dnm1, stronger effect = lower value 0.0739 | S. cerevisiae deletion strains, locus YLL026W, stronger effect = lower value 0.068 | S. cerevisiae deletion strains, locus YLL041C, strain sdh2, stronger effect = lower value 0.0683 | S. cerevisiae deletion strains, locus YLR027C, strain aat2, stronger effect = lower value 0.072 | S. cerevisiae deletion strains, locus YLR113W, strain HOG1, stronger effect = lower value 0.153 | S. cerevisiae deletion strains, locus YLR221C, strain rsa3, stronger effect = lower value 0.0754 | S. cerevisiae deletion strains, locus YLR258W, strain gsy2, stronger effect = lower value 0.0732 | S. cerevisiae deletion strains, locus YLR262C, strain YPT6 (second series), stronger effect = lower value 0.0948 | S. cerevisiae deletion strains, locus YLR320W, strain mms22, stronger effect = lower value 0.0991 | S. cerevisiae deletion strains, locus YLR342W, strain FKS1, stronger effect = lower value 0.0799 | S. cerevisiae deletion strains, locus YLR357W, strain rsc2, stronger effect = lower value 0.146 | S. cerevisiae deletion strains, locus YLR370C, strain arc18, stronger effect = lower value 0.0758 | S. cerevisiae deletion strains, locus YLR384C, strain iki3, stronger effect = lower value 0.0759 | S. cerevisiae deletion strains, locus YML120C, strain ndi1, stronger effect = lower value 0.0696 | S. cerevisiae deletion strains, locus YMR058W, strain fet3, stronger effect = lower value 0.074 | S. cerevisiae deletion strains, locus YMR125W, strain sto1, stronger effect = lower value 0.0959 | S. cerevisiae deletion strains, locus YMR129W, stronger effect = lower value 0.0707 | S. cerevisiae deletion strains, locus YMR205C, strain PFK2, stronger effect = lower value 0.111 | S. cerevisiae deletion strains, locus YMR231W, strain pep5, stronger effect = lower value 0.0788 | S. cerevisiae deletion strains, locus YNL071W, strain lat1, stronger effect = lower value 0.0711 | S. cerevisiae deletion strains, locus YNL183C, strain NPR1, stronger effect = lower value -0.00756 | S. cerevisiae deletion strains, locus YNL209W, strain ssb2, stronger effect = lower value 0.0719 | S. cerevisiae deletion strains, locus YNL248C, strain rpa49, stronger effect = lower value 0.0922 | S. cerevisiae deletion strains, locus YNL322C, strain KRE1 (second series), stronger effect = lower value 0.0768 | S. cerevisiae deletion strains, locus YNR049C, strain mso1, stronger effect = lower value 0.0681 | S. cerevisiae deletion strains, locus YOR001W, strain rrp6, stronger effect = lower value 0.0917 | S. cerevisiae deletion strains, locus YOR070C, strain gyp1, stronger effect = lower value 0.0717 | S. cerevisiae deletion strains, locus YOR080W, strain dia2, stronger effect = lower value 0.0799 | S. cerevisiae deletion strains, locus YOR083W, strain WHI5, stronger effect = lower value 0.0798 | S. cerevisiae deletion strains, locus YOR106W, strain vam3, stronger effect = lower value 0.0853 | S. cerevisiae deletion strains, locus YOR231W, strain MKK1, stronger effect = lower value 0.13 | S. cerevisiae deletion strains, locus YOR265W, strain rbl2, stronger effect = lower value 0.0688 | S. cerevisiae deletion strains, locus YOR270C, strain vph1, stronger effect = lower value 0.122 | S. cerevisiae deletion strains, locus YOR290C, strain snf2, stronger effect = lower value 0.0764 | S. cerevisiae deletion strains, locus YPL051W, strain arl3, stronger effect = lower value 0.0808 | S. cerevisiae deletion strains, locus YPL078C, strain atp4, stronger effect = lower value 0.081 | S. cerevisiae deletion strains, locus YPL106C, strain sse1, stronger effect = lower value 0.126 | S. cerevisiae deletion strains, locus YPL240C, strain hsp82, stronger effect = lower value 0.0722 | S. cerevisiae deletion strains, locus YPL256C, strain CLN2, stronger effect = lower value 0.186
